Laboratory results as given in PubChem BioAssay (NCI).
About 83,000 compounds went through this panel and 20% of them were active in at least one assay; those are over-represented in the sample as a whole.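 Assay: single dose, 48 h. Readout: percent growth (0 = no net growth; negative = cell death). Active: <10.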 Unmarked numbers belong to inactive results. Activity calls are given as the source filed them.

Legend:
Test in all cases: NCI-60 one-dose screen, 48 h (100 = growth as untreated, 0 = no growth, -100 = all killed)
Details in all cases: 10 µM unless noted
[1] = test system: NCI-H23 lung
[2] = test system: NCI-H226 lung
[3] = test system: NCI-H322M lung
[4] = test system: HOP-62 NSCLC
[5] = test system: NCI-H460 lung
[6] = test system: HOP-92 NSCLC
[7] = test system: NCI-H522 lung
[8] = test system: 786-0 renal
[9] = test system: COLO 205 colon
[10] = test system: A549/ATCC NSCLC

SMILES | growth [1] | growth [2] | growth [3] | growth [4] | growth [5] | growth [6] | growth [7] | growth [8] | growth [9] | growth [10]
COc1cccc(-c2nn(-c3ccccc3)cc2-c2ccnc(NCCCNC(=O)c3ccccc3)c2)c1 | 51.3% | 61.4% | 95.2% | 53.6% | 51.7% | 41.5% | 38.3% | 40.2% | 35.2% | 
COc1cccc(-c2nn(-c3ccccc3)cc2-c2ccnc(NCCNC(=O)Nc3ccc(Cl)c(Cl)c3)c2)c1 | 19.7% | 50.5% | 48.1% | 5.85% (active) | 2.74% (active) | -1.01% (active) |  | -41.1% (active) | -37.4% (active) | -18.3% (active)
OC(c1cccc(-n2ccc(C(F)(F)F)n2)c1)c1cnccc1NC1CCCCCC1 (stereo unspecified) | 53.1% | 67.3% | 6.47% (active) | 73.7% | -64.6% (active) | -5.13% (active) |  | 28.9% | -47.2% (active) | 50.2%
CCCCCCCC/C=C\CCCCCCCCOc1ccccc1CC(=O)NCC[N+](C)(C)C | 65.5% | 52.3% | 96.6% | 37% | 23.8% | 61.3% | 51.1% | 50.5% | -7.71% (active) | 
CC(C)(C)C(CCc1ccc(Cl)cc1)N1CCN(C2CCCCC2)CC1 (stereo unspecified) | 47.5% | 78.5% | 82.8% | 47.5% | 25.2% | 45.3% | 41% | 42.4% | 33.7% | 
CCOP(=O)(OCC)C1CP(=O)(c2ccccc2)CC(C)=C1Cl (stereo unspecified) | 91.7% | 99.3% | 97.7% | 97.1% | 113% | 93.1% |  | 87.8% | 109% | 87.5%
COc1ccc(-c2nc(SCCC(C)C)nc(N/N=C\c3ccccc3O)c2C#N)cc1 | 83.2% | 84.4% | 82.7% | 92.5% | 59.1% | 88.4% |  | 88.9% | 96.4% | 
Cc1ccc(Cl)cc1NC(=O)c1cc2ccccc2cc1O | -30.4% (active) | -35.6% (active) | -3.32% (active) | -23.8% (active) | -22.5% (active) | -10.5% (active) |  | -6.83% (active) | 1.54% (active) | 13.9%
O=C1/C(=C/c2ccc(Br)cc2)C=C(c2ccccc2)N1CCc1ccccc1 | 40% | -1.06% (active) | 54.3% | -56.9% (active) | 25.6% | -13.9% (active) |  | -8.73% (active) | 30.4% | 8.19% (active)
O=c1c2cc(F)ccc2sc2c(Nc3cccnc3)nc3ccccc3c12 | 78.8% | 90.5% | 88.8% | 96.1% | 68.5% | 75.1% |  | 86.9% | 85% | 73.7%
Cc1nc2ccccc2c(/C=C/c2ccc(Cl)cc2)c1C(=O)/C=C/c1ccc(F)cc1 | 17.3% | -8.4% (active) | 51.8% | 3.74% (active) | -66.9% (active) | 66.3% |  | -24.7% (active) | 13.9% | 74.6%
c1ccc2cc3nc4cc5ccccc5cc4nc3cc2c1 | 88.8% | 97.3% | 109% | 83.5% | 99.8% | 94.3% |  | 108% | 77.7% | 88.4%
O=Cc1ccc(O)c2ncccc12 | 29.2% | 116% | 97.1% | 44.6% | 30.1% | 43.5% |  | 89.3% | 17.8% | 100%
COc1cc(/C=N/NC(=O)Cn2c(C(C)C)nc3ccccc32)ccc1O | 94.9% | 93.7% | 93.5% | 92.9% | 97.7% | 82.3% | 92.4% | 104% | 109% | 
O=c1ccn2nc3ccccc3c2[nH]1 | 94.6% | 91.3% | 97.8% | 88.4% | 109% | 71.2% |  | 99.2% | 124% | 116%
Nc1n[nH]c2cc(F)c([C@@H]3Nc4c(F)cc5[nH]ncc5c4[C@H]4C5CCC(C5)[C@@H]34)cc12 (stereo partly specified) | 25.5% | 46.3% | 57% | 27.9% | 2.33% (active) | 33.8% |  | 29.2% | -8.08% (active) | 19.4%
COc1ccccc1N1C(=O)/C(=C/C2=Cc3ccccc3OC2)SC1=S | 97.6% | 103% | 92.6% | 91.7% | 102% | 97.7% |  | 101% | 109% | 95.7%
Cc1cc(C(=O)c2ccccc2)c(C)c2c1[nH]c1ccc(Cl)cc12 | 24.6% | 50.6% | 42% | 34.3% | 5.49% (active) | 54.8% |  | 24.4% | -24.8% (active) | 19.6%
Cn1c(-c2c(N)n(Cc3ccc(C(F)(F)F)cc3)c3nc(C#N)c(C#N)nc23)nc2ccccc21 | 1.21% (active) | -1.51% (active) | -4.98% (active) | 21.3% | 4.01% (active) |  |  | 3.33% (active) | -89.7% (active) | 12%
CC(CCc1ccc(Cl)c(Cl)c1)NCc1ccc(C(C)(C)C)cc1 (stereo unspecified) | 91.9% | 83.9% | 97.8% | 85.9% | 90.6% |  | 82.7% | 70.8% | -38.2% (active) | 60.8%
COc1ccc2c(c1)C(=O)/C(=C/c1cccc(OCC(=O)Nc3nc(C)c(C)s3)c1)O2 | -38.6% (active) | 71.8% | 122% | 94.8% | 158% |  | -72.4% (active) | -17.2% (active) | -59.1% (active) | 46.8%
O=S(=O)(O)c1ccc(N/N=C/c2ccccc2Cl)cc1 | 108% | 111% | 108% | 123% |  | 116% | 96.9% | 95.6% | 112% | 99.5%
CCCCCc1nc2c(c3c1CCCC3)CCCC2 | 73.4% | 88.6% | 78.3% | 77.6% | 83% |  | 44.6% | 85% | 89.4% | 72.6%
CC(=O)[C@@H]1CC[C@]2(COS(=O)(=O)c3ccc(C)cc3)CC[C@]3(C)[C@H](CC[C@@H]4[C@@]5(C)CCCNC(C)(C)[C@@H]5CC[C@]43C)[C@@H]12 | 78.6% | 86% | 93.7% | 87.1% | 41.8% |  | 89.8% | 89.5% | -62.4% (active) | 70.5%
COc1ccc(/C=c2\nc3n(-c4ccccc4)c4nc5c6c(sc5c(=N)n4n-3c2=O)CCCC6)cc1 | 80.8% | 69.2% | 94.6% | 88.1% | 98.1% |  |  | 99.5% | 111% | 97.4%
COc1ccc(Cl)cc1NC(=O)C(Br)C(Br)C(=O)O (stereo unspecified) | 67% | 70.9% | 61.5% | 56.6% | 111% |  | -43.5% (active) | 102% | 105% | 115%
COc1cc(C(=O)c2cc(C)c3[nH]c4ccc(Cl)cc4c3c2C)cc(OC)c1OC | 13.8% | 54.8% | 33% | 40% | 4.97% (active) |  | 35.5% | 19.6% | 11% | 19.6%
CCCCCCCCCOc1c(OC)cc(C2CC(=O)Nc3c2c(C)nn3-c2nc3ccccc3[nH]2)cc1OC (stereo unspecified) | -50% (active) | -61.6% (active) | -58.1% (active) | -32.9% (active) | -23.4% (active) |  | -65.2% (active) | -70.7% (active) | 3.77% (active) | 
Cc1ccc(NS(=O)(=O)c2ccc3c(c2)C(=O)CC(c2ccc(C(=O)C(C)C)cc2)N3)cc1C (stereo unspecified) | 44.1% | 57.7% | 67.2% | 69.1% | 53.9% |  |  | 86.3% | 59.4% | 52.4%
